Data as given in PubChem BioAssay AID2783 (National Center for Advancing Translational Sciences (NCATS), 2010).
Results filed as inconclusive are left out. Activity calls are given as the source filed them. Calls come from the whole dose curve; as a rule, active = well fitted inhibition curve with a large enough effect in the polarisation, with a control signal flat (not every such curve was filed as active); inconclusive = small, poorly fitted or top-dose-only effect, or effect the other way, or a change in a side signal; inactive = no such curve, though single readings can be large or run the other way; the % refers to the polarisation.

target: Menin (Homo sapiens) (UniProt O00255); experiment: Confirmation of Inhibitors Targeting the Menin-MLL Interaction in MLL Related Leukemias: Competition With Fluorescein Labeled MLL-derived Peptide; conditions: Fluorescence polarization, fluorescein-MLL peptide displacement from menin; series mostly up to 100 µM
Sequence (O00255 whole entry, looked up): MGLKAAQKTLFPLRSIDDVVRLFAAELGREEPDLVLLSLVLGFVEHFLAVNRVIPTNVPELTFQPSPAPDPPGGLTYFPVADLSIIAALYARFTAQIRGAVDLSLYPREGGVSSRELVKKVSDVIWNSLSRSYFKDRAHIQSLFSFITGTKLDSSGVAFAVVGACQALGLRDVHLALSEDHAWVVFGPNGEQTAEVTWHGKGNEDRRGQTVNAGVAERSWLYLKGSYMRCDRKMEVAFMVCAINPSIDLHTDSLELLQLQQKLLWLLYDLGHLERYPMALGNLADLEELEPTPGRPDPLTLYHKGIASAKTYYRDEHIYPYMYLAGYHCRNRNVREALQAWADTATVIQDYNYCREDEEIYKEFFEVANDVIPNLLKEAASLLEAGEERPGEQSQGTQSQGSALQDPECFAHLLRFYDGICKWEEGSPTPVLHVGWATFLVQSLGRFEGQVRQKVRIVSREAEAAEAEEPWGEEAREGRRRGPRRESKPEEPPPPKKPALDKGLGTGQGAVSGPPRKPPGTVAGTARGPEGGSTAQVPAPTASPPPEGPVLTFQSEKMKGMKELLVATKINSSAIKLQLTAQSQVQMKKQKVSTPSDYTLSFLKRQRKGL

How did the outcome turn out when `Cc1ccc(NC(=O)C(OC(=O)c2ccc(C=O)cc2)c2ccccc2)cc1Cl` (stereo not drawn) was run?
Its outcome is “inactive”.

For `CN(C)/C=C(/C(=O)c1ccc(Cl)cc1)S(=O)(=O)c1ccc(Cl)cc1`, which outcome is on record?
The outcome was “inactive”.

For `O=C(CCN1CCN(c2ccc([N+](=O)[O-])cc2)CC1)c1ccc(Cl)cc1`, which outcome is on record?
Its outcome is “inactive”.

Which outcome does the source give for `CC(NC(=O)c1cnc2ccccc2n1)c1ccccc1` (stereo not drawn) here?
Its outcome is “inactive”.

With `CCCCC(=O)NC(=S)Nc1nnn(CCC)n1` as the compound, how does the outcome read?
Its outcome is “inactive”.

How did the outcome turn out when `Cc1ccc(F)c(C2C3C=CCC(C)C3C(=O)N2Cc2ccccc2)c1` (stereo not drawn) was run?
The outcome was “inactive”.

Which outcome does the source give for `COc1ccc(OC)c(C(c2c(C)[nH][nH]c2=O)c2c(C)[nH][nH]c2=O)c1` here?
The outcome was “inactive”.

With `CC(=O)c1cccc(NS(=O)(=O)c2ccc(N/C=C\C(=O)c3ccc(F)cc3)cc2)c1` as the compound, how does the outcome read?
The outcome was “inactive”.

With `COc1ccccc1NS(=O)(=O)c1cc(NC(=O)Nc2ccccc2)ccc1N1CCCCC1` as the compound, how does the outcome read?
Its outcome is “inactive”.

`COc1ccc(N(CC(=O)NC2CC3CCC2C3)S(=O)(=O)c2ccc(C)cc2)cc1OC` (stereo not drawn) was tested. Which outcome did it give?
The outcome was “inactive”.

For `CN(CCOc1ccc(Cl)cc1)CC(O)c1ccccc1` (stereo not drawn), which outcome is on record?
The outcome was “inactive”.

`C=C(C)CNC(=S)Nc1cccc2cnccc12` was tested. Which outcome did it give?
The outcome was “inactive”.

With `Cc1cc2cc(C(c3nnnn3CC3CCCO3)N3CCCc4ccccc43)c(=O)[nH]c2cc1C` (stereo not drawn) as the compound, how does the outcome read?
The outcome was “inactive”.

For `COc1cc(SC)ccc1C(=O)Nc1cccc(C2OCCCO2)c1`, which outcome is on record?
The outcome was “inactive”.

For `CN(C)CCCOc1ccc2c(c1)Sc1ccccc1CC2=O`, which outcome is on record?
The outcome was “inactive”.

For `CC1CN(c2c3c(nc4ncnn24)CCCC3)CC(C)O1` (stereo not drawn), which outcome is on record?
The outcome was “inactive”.

For `O=C(CSc1nnc(-c2c[nH]c3ccccc23)o1)N1c2ccccc2CCc2ccccc21`, which outcome is on record?
The outcome was “inactive”.

With `COc1ccc(CN2CCC(Cc3ccccc3)CC2)c(C)c1C` as the compound, how does the outcome read?
The outcome was “inactive”.

How did the outcome turn out when `CN[C@H]1[C@H](O)[C@@H](O[C@@H]2[C@H](O)[C@@H](O[C@H]3OC(CN)=CC[C@H]3N)[C@@H](N)C[C@H]2N)OC[C@@]1(C)O` was run?
Its outcome is “inactive”.

With `CN1C[C@@H]2C[C@H]1CN2c1cc2c(cc1F)c(=O)c(C(=O)O)cn2C1CC1` as the compound, how does the outcome read?
The outcome was “inactive”.

With `O=C(Nc1ccc2ccccc2c1)c1cn(-c2ccccc2)nc1-c1cccs1` as the compound, how does the outcome read?
Its outcome is “inactive”.

`Cc1nc2oc3c(NCC4CCCO4)ncnc3c2c2c1COC(C)(C)C2` (stereo not drawn) was tested. Which outcome did it give?
Its outcome is “inactive”.

With `CCc1ccc(NC(=O)CSc2nc(O)cc(=O)n2C2CCCC2)cc1` as the compound, how does the outcome read?
Its outcome is “inactive”.

With `Cc1cc2nc(-c3ccc(SCC(=O)Nc4ccc5c(c4)OCCO5)nc3)[nH]c2cc1C` as the compound, how does the outcome read?
The outcome was “inactive”.

For `O=C(Nc1cc(Br)ccc1O)c1cc(-c2cccs2)on1`, which outcome is on record?
Its outcome is “inactive”.

For `Cc1[nH]nc(-c2ccc(OCc3cnn(-c4ccccc4)c3)c(C)c2O)c1Oc1ccccc1`, which outcome is on record?
The outcome was “inactive”.

With `O=C(/C=C/c1ccccc1)NC(NC(=S)Nc1cc(Cl)ccc1Cl)C(Cl)(Cl)Cl` (stereo not drawn) as the compound, how does the outcome read?
Its outcome is “inactive”.

`CCn1ncc(C(=O)Nc2cc(C)on2)c1C` was tested. Which outcome did it give?
Its outcome is “inactive”.

How did the outcome turn out when `Cc1[nH][nH]c(=O)c1C(c1c(C)[nH][nH]c1=O)c1cn(Cc2ccccc2Cl)c2ccccc12` was run?
Its outcome is “inactive”.

With `CCCCn1c(SCC(=O)NCc2ccc(OC)c(C(=O)O)c2)nc2cc(S(N)(=O)=O)ccc21` as the compound, how does the outcome read?
Its outcome is “inactive”.

Which outcome does the source give for `CCOc1ccc2c(c1)C(NC(C)=O)C(=O)N2CCN1CCOCC1` (stereo not drawn) here?
Its outcome is “inactive”.

Which outcome does the source give for `O=C(O)c1cc(S(=O)(=O)O)cc(Nc2c3ccccc3nc3ccccc23)c1O` here?
The outcome was “inactive”.

Which outcome does the source give for `COc1ccccc1/C=N/n1c(N)c(S(=O)(=O)c2cccs2)c2nc3ccccc3nc21` here?
Its outcome is “inactive”.
